Consider 8 molecules from PubChem BioAssay (NCI).

The structures appear in SMILES notation. The panel holds about 83,000 compounds, 20% with a hit somewhere; the sample as a whole holds those more often.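 In brief: 96-well plates, 48 h treatment, single concentration, percent growth endpoint.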 Values without a mark were called inactive. Activity calls are given as the source filed them. How the source made its calls: active means growth percent below 10; inactive means the rest.

Test systems include DU-145 prostate; K-562 leukemia; MALME-3M melanoma; MDA-MB-231 breast; RXF 393 renal; SF-268 CNS; SF-295 CNS; SF-539 CNS; UACC-257 melanoma; M14 melanoma; HCT-15 colon; HT29 colon; SNB-75 CNS; SNB-19 CNS; U251 CNS; PC-3 prostate; SK-MEL-5 melanoma; UACC-62 melanoma; LOX IMVI melanoma; SK-MEL-28 melanoma.
Common to all, as to experiment: NCI-60 one-dose screen, 48 h (100 = growth as untreated, 0 = no growth, -100 = all killed)
Common to all, as to conditions: 10 µM unless noted

As for `Cc1nc2ccccc2c(/C=C/c2ccccc2)c1C(=O)/C=C/c1ccccc1`, the growth with DU-145 prostate was 12.6%; in the experiment on K-562 leukemia, 9.41% (active); with MALME-3M melanoma, 37.5%; in the experiment on MDA-MB-231 breast it was 29.8%; in the experiment on RXF 393 renal, 21.1%; in the experiment on SF-268 CNS, 40.2%. The growth is 45.8% in the experiment on SF-295 CNS; 8.18% (active) with SF-539 CNS; 9.71% (active) in the experiment on UACC-257 melanoma; 22.5% in the experiment with M14 melanoma; 1.8% (active) with HCT-15 colon; 6.72% (active) in the experiment on HT29 colon. The growth in the experiment with SNB-75 CNS is 19.7%; in the experiment on SNB-19 CNS, 47.7%; with U251 CNS it was -25.3% (active); in the experiment with PC-3 prostate it was 35.1%; in the experiment with SK-MEL-5 melanoma, 45%; in the experiment on UACC-62 melanoma it was 29.8%. Also, the growth in the experiment on LOX IMVI melanoma is -64.1% (active); with SK-MEL-28 melanoma, 24.2%.

For the molecule `C/C=C(\C)C(=O)N[C@H]1C(O)C[C@]2(C)C3CC[C@@]4(C)C(CC[C@@H]4C(C)N(C)C)C3CCC2C1O` (stereo not given in full), the growth in the experiment on DU-145 prostate is 74.6%; in the experiment on K-562 leukemia it was 0.455% (active); in the experiment on MALME-3M melanoma, 17.1%; in the experiment with MDA-MB-231 breast, 65.2%; in the experiment on RXF 393 renal, 81%; with SF-268 CNS it was 13.6%. Besides, the growth is 105% in the experiment with SF-295 CNS; 7.02% (active) in the experiment on SF-539 CNS; 14.6% in the experiment on UACC-257 melanoma; -14.1% (active) in the experiment on M14 melanoma; -28.6% (active) in the experiment on HCT-15 colon; 1.91% (active) in the experiment with HT29 colon. The growth was 74.5% with SNB-75 CNS; 104% with SNB-19 CNS; 52.3% in the experiment on U251 CNS; 45.5% in the experiment on PC-3 prostate; -41.3% (active) in the experiment with SK-MEL-5 melanoma; 62.3% in the experiment on UACC-62 melanoma. Besides, the growth was -26.3% (active) in the experiment with LOX IMVI melanoma and -7.39% (active) in the experiment with SK-MEL-28 melanoma.

As for `CCN1C(=O)N(CC)C2Nn3c(s/c(=C\c4ccccc4Br)c3=O)=NC21` (stereo not given), the growth is 13.6% in the experiment with DU-145 prostate; 10.7% in the experiment with K-562 leukemia; 59.5% with MALME-3M melanoma; 19.7% in the experiment on MDA-MB-231 breast; 28.4% in the experiment with RXF 393 renal; 50.1% with SF-268 CNS. For the same molecule, the growth in the experiment on SF-295 CNS is 25.2%; in the experiment with SF-539 CNS, -20.1% (active); in the experiment on UACC-257 melanoma, 46.1%; with M14 melanoma, 9.07% (active); with HCT-15 colon it was 18.6%; in the experiment on HT29 colon it was 4.78% (active). The growth was -1.27% (active) in the experiment with SNB-75 CNS; 26.6% in the experiment on SNB-19 CNS; 4.95% (active) in the experiment on U251 CNS; 32.1% with PC-3 prostate; 13% in the experiment on SK-MEL-5 melanoma; 22.8% in the experiment on UACC-62 melanoma. In addition, the growth with LOX IMVI melanoma was 20.9%; in the experiment on SK-MEL-28 melanoma it was 42.1%.

Turning to `CC1C(/C=N/NC(N)=S)C(C#N)(C#N)C1(C#N)C#N` (stereo not given), the growth with DU-145 prostate is 96.8%; with K-562 leukemia it was 84.1%; in the experiment on MALME-3M melanoma, 103%; with MDA-MB-231 breast, 106%; with RXF 393 renal, 106%; in the experiment on SF-268 CNS, 91.4%. For the same molecule, the growth with SF-295 CNS was 107%; in the experiment on SF-539 CNS, 111%; with UACC-257 melanoma it was 96.3%; with M14 melanoma it was 102%; in the experiment on HCT-15 colon, 109%; with HT29 colon, 110%. Besides, the growth in the experiment with SNB-75 CNS is 92.7%; in the experiment on SNB-19 CNS it was 101%; in the experiment on U251 CNS, 102%; with PC-3 prostate, 92.9%; in the experiment with SK-MEL-5 melanoma, 104%; in the experiment with UACC-62 melanoma, 96.9%. Besides, the values for the growth with LOX IMVI melanoma and in the experiment on SK-MEL-28 melanoma were 109% and 116%, respectively.

Take `COc1cc(OC)c2sc(-c3ccc(-n4cncc4-c4cc(OC)c(OC)c(OC)c4)cc3)nc2c1`: the growth with DU-145 prostate is 78.3%; with K-562 leukemia, 45.7%; in the experiment with MALME-3M melanoma it was 61.7%; in the experiment on MDA-MB-231 breast, 54.4%; in the experiment with RXF 393 renal, 4.25% (active); with SF-268 CNS, 61%. The growth in the experiment on SF-295 CNS was 60.6%; in the experiment on SF-539 CNS, 62.1%; with UACC-257 melanoma it was 59.8%; in the experiment with M14 melanoma, 69%; with HCT-15 colon, 41.3%; in the experiment with HT29 colon, 44.5%. Also, the growth was 82.9% in the experiment with SNB-75 CNS; 49.7% in the experiment on SNB-19 CNS; 43.1% in the experiment on U251 CNS; 34.4% in the experiment with PC-3 prostate; 20.9% in the experiment on SK-MEL-5 melanoma; 43.8% with UACC-62 melanoma. Besides, the values for the growth with LOX IMVI melanoma and in the experiment on SK-MEL-28 melanoma were 57.7% and 73%, respectively.

Take `Cn1cc(-c2nn3cc(-c4cccs4)nc3s2)c2cc(F)ccc21`: the growth in the experiment with DU-145 prostate is 51.1%; with K-562 leukemia, 15.5%; with MALME-3M melanoma it was 21.2%; with MDA-MB-231 breast, 34.5%; in the experiment on RXF 393 renal, 64.4%; in the experiment on SF-268 CNS, 45.2%. For the same molecule, the growth was 28.2% with SF-295 CNS; 24.3% in the experiment with SF-539 CNS; 63.4% with UACC-257 melanoma; 6.34% (active) in the experiment with M14 melanoma; 23.5% with HCT-15 colon; 7.69% (active) in the experiment on HT29 colon. The growth with SNB-75 CNS was 11.9%; in the experiment on SNB-19 CNS, 32.1%; with U251 CNS it was 26%; in the experiment on PC-3 prostate it was 45.2%; with SK-MEL-5 melanoma, 29.3%; in the experiment on UACC-62 melanoma it was 33.1%. Also, the growth was 35.4% in the experiment with LOX IMVI melanoma and 49.7% in the experiment on SK-MEL-28 melanoma.

`O=C1/C(=C/c2ccc(O)c(O)c2)COc2ccc(-c3ccccc3)cc21`: the growth is 26.5% in the experiment with DU-145 prostate; 15.3% with K-562 leukemia; 41.2% in the experiment with MALME-3M melanoma; 12.9% in the experiment with MDA-MB-231 breast; 16.5% in the experiment with RXF 393 renal; 49.4% in the experiment with SF-268 CNS. Further, the growth was 42.5% with SF-295 CNS; 9.83% (active) in the experiment with SF-539 CNS; 30.4% in the experiment on UACC-257 melanoma; 45.9% with M14 melanoma; -31.2% (active) with HCT-15 colon; 15% in the experiment on HT29 colon. Also, the growth in the experiment with SNB-75 CNS was 21.1%; in the experiment with SNB-19 CNS, 56.2%; in the experiment with U251 CNS, 22.3%; with PC-3 prostate, 19.9%; in the experiment on SK-MEL-5 melanoma, 23.2%; in the experiment on UACC-62 melanoma, -13.6% (active). Moreover, the growth with LOX IMVI melanoma is 4.79% (active); with SK-MEL-28 melanoma it was -11.5% (active).

Take `O=c1c2c3c(sc2n2c(-c4cc(-c5ccccc5)no4)nnc2n1Cc1ccccc1)CCCC3`: the growth in the experiment with DU-145 prostate is 88.5%; in the experiment with K-562 leukemia it was 64.9%; in the experiment with MALME-3M melanoma it was 122%; in the experiment with MDA-MB-231 breast, 80.5%; with RXF 393 renal, 77.8%; with SF-268 CNS, 93.5%. In addition, the growth in the experiment with SF-295 CNS was 83.4%; with SF-539 CNS, 114%; with UACC-257 melanoma, 110%; in the experiment on M14 melanoma, 111%; in the experiment on HCT-15 colon it was 96.9%; in the experiment with HT29 colon, 108%. Also, the growth in the experiment on SNB-75 CNS is 76.2%; in the experiment on SNB-19 CNS, 55.7%; in the experiment with U251 CNS, 94.3%; in the experiment with PC-3 prostate, 71.8%; in the experiment on SK-MEL-5 melanoma it was 105%; in the experiment on UACC-62 melanoma, 80.7%. The growth in the experiment on LOX IMVI melanoma was 81%; in the experiment on SK-MEL-28 melanoma, 127%.
